Test results taken from PubChem BioAssay.
Unmarked numbers belong to inactive results. Where a call stands in place of a potency, no number is given. For some of these results: Potency and affinity values are given separately. Active and inactive are the calls of the source. Unless noted, no rule for the calls is given here.

What was measured:
[1] = antimalarial activity against Dd2 strain (AID 2302;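 active = growth inhibition above 50% at the single 2 µM test dose, taken to imply half-maximal potency below 2 µM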); conditions: P. falciparum Dd2 in RBCs, LDH growth readout, 72 h; at 2 µM; active compounds read high
[2] = human hepatoma cell viability loss – ATP luminescence, cytotoxicity control for P. falciparum antimalarial project, primary screen (AID 2303;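 active = inhibition above 50%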); conditions: HepG2 viability, 24-48 h, at 10 µM, active compounds read high
[3] = target: L-lactate dehydrogenase (Plasmodium falciparum (isolate CDC / Honduras)) (UniProt Q27743); assay: PfLDH activity inhibition – cell lysate, 3D7 strain, counter-screen for P. falciparum growth inhibition project (AID 2304); conditions: P. falciparum 3D7 crude extract, LDH APAD/NBT absorbance; at 2 µM; active compounds read high
Sequence of L-lactate dehydrogenase (Plasmodium falciparum (isolate CDC / Honduras)) (Q27743 whole entry, looked up): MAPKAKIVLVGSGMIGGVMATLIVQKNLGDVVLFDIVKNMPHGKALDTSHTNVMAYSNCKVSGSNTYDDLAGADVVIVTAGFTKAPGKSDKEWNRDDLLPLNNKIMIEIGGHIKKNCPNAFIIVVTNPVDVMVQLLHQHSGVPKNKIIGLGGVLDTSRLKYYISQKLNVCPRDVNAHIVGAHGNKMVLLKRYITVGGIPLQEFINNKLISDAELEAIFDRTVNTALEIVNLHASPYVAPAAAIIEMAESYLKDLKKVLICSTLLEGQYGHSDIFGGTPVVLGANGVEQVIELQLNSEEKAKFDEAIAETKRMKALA

[4] = inhibition of 3D7 malaria parasite growth – strain 3D7 (AID 2306); conditions: P. falciparum 3D7 erythrocytic growth, LDH absorbance, 72 h; at 2 µM; active compounds read high
[5] = target: Calcium-dependent protein kinase 1 (Plasmodium falciparum (isolate 3D7)) (UniProt P62344); assay: PfCDPK1 kinase inhibitors, biochemical, TCAMS library (AID 1159585; cut-off not given, nearly all actives have IC50 up to about 0.98 µM;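 also: inhibitors leave more ATP so luminescence rises with inhibition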); conditions: recombinant PfCDPK1, Kinase-Glo ATP depletion luminescence
Sequence of Calcium-dependent protein kinase 1 (Plasmodium falciparum (isolate 3D7)) (P62344 whole entry, looked up): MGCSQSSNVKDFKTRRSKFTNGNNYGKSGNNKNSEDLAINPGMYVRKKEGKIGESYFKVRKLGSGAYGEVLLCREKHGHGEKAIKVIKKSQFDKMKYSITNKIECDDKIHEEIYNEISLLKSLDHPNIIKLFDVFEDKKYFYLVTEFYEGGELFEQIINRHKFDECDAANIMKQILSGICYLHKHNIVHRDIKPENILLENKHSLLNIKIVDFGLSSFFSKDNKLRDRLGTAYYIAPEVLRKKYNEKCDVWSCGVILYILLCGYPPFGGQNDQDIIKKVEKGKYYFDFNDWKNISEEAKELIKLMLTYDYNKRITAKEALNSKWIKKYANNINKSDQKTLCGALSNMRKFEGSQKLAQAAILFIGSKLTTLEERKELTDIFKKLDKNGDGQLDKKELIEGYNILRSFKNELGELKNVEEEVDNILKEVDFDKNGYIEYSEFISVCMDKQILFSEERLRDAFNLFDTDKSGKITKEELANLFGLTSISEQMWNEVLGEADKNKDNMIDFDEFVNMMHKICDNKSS

[6] = target: Plasmodium falciparum protein kinase 6 (PK6, PF3D7_1337100) (UniProt Q8IDW1); assay: PfPK6 kinase inhibitors, biochemical, TCAMS library (AID 1159586); conditions: recombinant PfPK6, Kinase-Glo ATP depletion luminescence
Sequence of Plasmodium falciparum protein kinase 6 (PK6, PF3D7_1337100) (Q8IDW1 1-305): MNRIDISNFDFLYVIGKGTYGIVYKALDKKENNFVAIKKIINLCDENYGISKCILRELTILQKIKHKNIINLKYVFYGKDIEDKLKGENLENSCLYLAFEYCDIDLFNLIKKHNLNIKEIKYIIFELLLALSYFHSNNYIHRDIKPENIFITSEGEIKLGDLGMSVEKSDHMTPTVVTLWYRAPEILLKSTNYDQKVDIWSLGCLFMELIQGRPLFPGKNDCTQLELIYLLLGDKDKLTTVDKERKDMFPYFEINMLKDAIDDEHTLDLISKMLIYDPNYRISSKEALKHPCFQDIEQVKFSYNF

[7] = target: Protein kinase 7 (PK7), Plasmodium falciparum 3D7 (PF3D7_0213400) (UniProt Q7YTF7); assay: inhibition of Plasmodium PK7 catalytic activity – biochemical, TCAMS antimalarial set, Kinase-Glo luminescence (AID 1159587); conditions: recombinant PfPK7, Kinase-Glo ATP depletion luminescence
Sequence of Protein kinase 7 (PK7), Plasmodium falciparum 3D7 (PF3D7_0213400) (Q7YTF7 1-343): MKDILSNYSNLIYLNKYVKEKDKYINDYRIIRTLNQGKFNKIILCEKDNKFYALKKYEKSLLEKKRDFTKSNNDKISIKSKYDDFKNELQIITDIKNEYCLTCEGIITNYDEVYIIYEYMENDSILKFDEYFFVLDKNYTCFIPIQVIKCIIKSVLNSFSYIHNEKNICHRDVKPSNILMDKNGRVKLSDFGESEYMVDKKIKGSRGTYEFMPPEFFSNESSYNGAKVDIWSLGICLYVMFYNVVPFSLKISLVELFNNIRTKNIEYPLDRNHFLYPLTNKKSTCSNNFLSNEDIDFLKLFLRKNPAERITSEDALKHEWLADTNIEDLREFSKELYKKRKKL

[8] = target: Calcium-dependent protein kinase 4 (Plasmodium falciparum (isolate 3D7)) (UniProt Q8IBS5); assay: PfCDPK4 kinase inhibitors, biochemical, TCAMS library (AID 1159588; cut-off not given, nearly all actives have IC50 up to about 0.91 µM); conditions: recombinant PfCDPK4, Kinase-Glo ATP depletion luminescence
Sequence of Calcium-dependent protein kinase 4 (Plasmodium falciparum (isolate 3D7)) (Q8IBS5 whole entry, looked up): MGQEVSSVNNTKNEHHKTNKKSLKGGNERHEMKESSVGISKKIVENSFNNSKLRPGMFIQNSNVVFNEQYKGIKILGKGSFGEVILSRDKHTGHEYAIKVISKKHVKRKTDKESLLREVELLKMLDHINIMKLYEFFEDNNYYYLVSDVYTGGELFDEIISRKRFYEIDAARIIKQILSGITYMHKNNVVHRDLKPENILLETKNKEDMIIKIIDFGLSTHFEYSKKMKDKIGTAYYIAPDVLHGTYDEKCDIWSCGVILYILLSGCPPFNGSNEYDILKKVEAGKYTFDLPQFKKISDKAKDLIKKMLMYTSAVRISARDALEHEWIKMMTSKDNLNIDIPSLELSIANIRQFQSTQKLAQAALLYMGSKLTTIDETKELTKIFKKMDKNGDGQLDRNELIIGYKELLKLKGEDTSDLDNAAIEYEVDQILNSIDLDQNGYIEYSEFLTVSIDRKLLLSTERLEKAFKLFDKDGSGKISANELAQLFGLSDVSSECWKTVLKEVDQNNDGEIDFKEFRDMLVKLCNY

Structure (SMILES)	growth inhibition [1]	inhibition [2]	inhibition [3] [%]	growth inhibition [4]	outcome [5]	outcome [6]	outcome [7]	outcome [8]
NC(N)=NN=CC(=O)Nc1ccc(Cl)c(Cl)c1	0%	-14%	0	97% (active)	inactive	inactive	inactive	inactive
COc1ccc(CNCc2ccccc2)cc1-c1ccc(OC)c(S(=O)(=O)NCCN2CCCC2)c1	55% (active)	14%	-5	100% (active)	inactive	inactive	inactive	inactive
COc1cccc2[nH]c(NCCCNCc3cc(Br)cc(Br)c3)nc12	2%	5%	-8	88% (active)	inactive	inactive	inactive	inactive
CCN(CC)CCN(Cc1ccc(-c2ccc(C(F)(F)F)cc2)cc1)C(=O)Cn1c(CCc2cccc(F)c2F)nc(=O)c2ccccc21	60% (active)	49%	-3	97% (active)	inactive	inactive	inactive	inactive
Cc1cc(C(=O)Nc2ccc(OCc3ccccc3)cc2)on1	89% (active)	1%	1	87% (active)	inactive	inactive	inactive	inactive
NCC1CCCN1Cc1ccc(-c2cccc(-c3nc4ccc(F)cc4[nH]3)c2)cc1 (stereo not drawn)	31%	38%	4	100% (active)	inactive	inactive	inactive	inactive
O=C(Nc1cccc(C(F)(F)F)c1)c1cccc(S(=O)(=O)NCC2CCCN(CC3CCCCC3)C2)c1 (stereo not drawn)	11%	17%	-1	99% (active)	inactive	inactive	inactive	inactive
COc1cc(OC)c(NC(=O)COc2ccc(C)cc2)cc1Cl	90% (active)	-7%	3	86% (active)	inactive	inactive	inactive	inactive
N#Cc1cccc(NC(=O)Nc2cccc(-c3cccc(-c4nc5ccc(F)cc5[nH]4)c3)c2)c1	66% (active)	60% (active)	0	102% (active)	inactive	inactive	inactive	inactive
CN1CCN(CCCN(Cc2cccc(-c3ccc(CNCCc4ccccc4)cc3)c2)C(=O)c2cccs2)CC1	97% (active)	86% (active)	2	101% (active)	inactive	inactive	inactive	inactive
c1ccc(Oc2ccc(Nc3ccnc(Nc4ccc(CN5CCOCC5)cc4)n3)cc2)cc1	38%	46%	-4	92% (active)	inactive	inactive	inactive	inactive
COc1ccc2nccc([C@@H](O)CN3CCC(NCCOc4cccc(C(F)(F)F)c4)CC3)c2c1	74% (active)	16%	3	102% (active)	inactive	inactive	inactive	inactive
CN1CCC(C(=O)Nc2ccc(-c3ccc(-c4nc5ccccc5[nH]4)cc3)cc2)CC1	94% (active)	28%	5	101% (active)	inactive	inactive	inactive	inactive
CN(c1ncc(-c2cccc(CNCc3ccccc3O)c2)cn1)C1CCCCC1	71% (active)	12%	3	95% (active)	inactive	inactive	inactive	inactive
CCCCCCc1ncc(-c2cc3cc(O)c(-c4ccccc4)cc3oc2=O)s1	63% (active)	4%	-8	90% (active)	inactive	inactive	inactive	inactive
Cc1cccc2c(CON3C(N)=NC(N)=NC3(C)C)cccc12	94% (active)	64% (active)	-1	94% (active)	inactive	inactive	inactive	inactive
CN(C)Cc1c(O)ccc2[nH]c(-c3cccc(F)c3)nc12	71% (active)	9%	-2	99% (active)	inactive	inactive	inactive	inactive
Cc1ccc(NC(=O)c2cc(S(=O)(=O)NC(C)(C)C)ccc2C)nc1	80% (active)	-1%	-2	86% (active)	inactive	inactive	inactive	inactive
O=C(Nc1ccc(Cl)cc1)c1ccc(CN2CCCN(Cc3cccc(O)c3)CC2)cc1	69% (active)	52% (active)	4	100% (active)	inactive	inactive	inactive	inactive
COc1ccc2nccc([C@@H](O)CN3CCC(NCc4cc5cc(OC(F)(F)F)ccc5[nH]4)CC3)c2c1	82% (active)	49%	2	100% (active)	inactive	inactive	inactive	inactive
CN(C)CCNc1ncnc2c1[nH]c1ccc(Br)cc12	7%	2%	-2	100% (active)	inactive	inactive	inactive	inactive

Structure (SMILES)	growth inhibition [1]	inhibition [2]	inhibition [3] [%]	growth inhibition [4]	outcome [5]	outcome [6]	outcome [7]	outcome [8]
C(=NNc1nc2ccccc2[nH]1)c1ccccc1OCc1ccccc1	90% (active)	15%	6	100% (active)	inactive	inactive	inactive	inactive
Oc1ccc(Cl)cc1Nc1nc(C(F)(F)F)nc2ccccc12	63% (active)	16%	5	86% (active)	inactive	inactive	inactive	inactive
O=C(c1cc(-c2cccs2)[nH]n1)N1CCN(S(=O)(=O)c2ccc(Cl)cc2)CC1	95% (active)	-1%	3	96% (active)	inactive	inactive	inactive	inactive
N#Cc1ccc2c(c1)CN(C1CCC(NC(=O)/C=C/c3cc(C(F)(F)F)cc(C(F)(F)F)c3)CC1)CCC2 (stereo not drawn)	4%	34%	-4	95% (active)	inactive	inactive	inactive	inactive
O=C(Nc1cccc(CN2CCCN(Cc3cccc(Cl)c3)CC2)c1)c1ccc(-c2ccccc2)cc1	14%	44%	1	86% (active)	inactive	inactive	inactive	inactive
COc1ccc(Nc2nccc(N3CCC(NC(=O)c4cccc(C#N)c4)C3)n2)cc1 (stereo not drawn)	93% (active)	6%	-3	92% (active)	inactive	inactive	inactive	inactive
COc1cc2c(cc1OC)C(C(=O)c1ccccc1)=NCC2	62% (active)	19%	0	85% (active)	inactive	inactive	inactive	inactive
Cc1cccc(-c2ccc(NC(=O)Nc3ccc4nccc(N5CCN(C)CC5)c4c3)cc2C)n1	95% (active)	4%	-3	101% (active)	inactive	inactive	inactive	inactive
O=C(NCCCCCN1CCCN(C(=O)Nc2ccc(F)c(C(F)(F)F)c2)CC1)[C@@H]1C[C@H]1c1ccc(Cl)c(Cl)c1	1%	61% (active)	2	90% (active)	inactive	inactive	inactive	inactive
CC12CCC(=O)N1C(C(=O)Nc1cccc(C(=O)Nc3cccc(C(F)(F)F)c3)c1)CS2 (stereo not drawn)	89% (active)	6%	-3	92% (active)	inactive	inactive	inactive	inactive
CCOc1cc(C(=O)NCCN(CC)c2cccc(C)c2)ccc1-c1nc2ccc(Cl)cc2[nH]1	80% (active)	-1%	0	102% (active)	inactive	inactive	inactive	inactive
Cc1cc(Nc2cccc(C(F)(F)F)c2)nc(NCc2ccccc2)n1	95% (active)	17%	0	102% (active)	inactive	inactive	inactive	inactive
CCOC(=O)c1cc(Cl)ccc1OCCCON1C(N)=NC(N)=NC1(C)C	95% (active)	69% (active)	3	94% (active)	inactive	inactive	inactive	inactive
CC(C)c1ccc(-c2noc(SCC(=O)N3CCCCC3C)n2)cc1 (stereo not drawn)	92% (active)	21%	2	92% (active)	inactive	inactive	inactive	inactive
COc1ccc(NC(=O)N2CCCN(CCCCCNC(=O)/C=C/c3ccc(C(F)(F)F)cc3)CC2)cc1Cl	-5%	21%	4	93% (active)	inactive	inactive	inactive	inactive
O=C(C=Cc1ccc(Cl)c(Cl)c1)NCCCCCN1CCC(CCNS(=O)(=O)c2ccc(F)cc2)CC1	-5%	36%	2	88% (active)	inactive	inactive	inactive	inactive
O=C(Nc1ccc(C(F)(F)F)cc1)c1cccc(S(=O)(=O)NC2CCN(CC3CCCCC3)C2)c1 (stereo not drawn)	10%	32%	-2	98% (active)	inactive	inactive	inactive	inactive
O=C(/C=C/c1ccc(Cl)c(Cl)c1)NC1CCN(CCNC(=O)c2cccc(Cl)c2)CC1	45%	22%	0	103% (active)	inactive	inactive	inactive	inactive
CN(C)CCCn1c(C(=O)OC(c2ccccc2)c2ccccc2)cc2cc(OCc3ccccc3)ccc21	85% (active)	12%	0	82% (active)	inactive	inactive	inactive	inactive
Cc1cccc2[nH]c(-c3ccc(-c4ccc(CN5CCC(CCN6CCCCC6)CC5)cc4)cc3)nc12	100% (active)	99% (active)	6	100% (active)	inactive	inactive	inactive	inactive
